Values joined by “and” are separate entries in the source; they are usually repeats but may differ in a detail not shown here. Equal entries are not always repeated. Results filed as inconclusive are left out. Active and inactive are the calls of the source. Unless noted, calls follow the shape of the dose curve; as a rule, active = well fitted curve in either direction with a large enough effect (not every such curve was filed as active); inconclusive = small, poorly fitted or top-dose-only effect, or another doubt; inactive = flat fitted curve, though single readings scatter.
What was measured:
[1] = AP1 Signaling Pathway (AID 357); conditions: ME-180 AP-1-bla reporter, EGF-induced, beta-lactamase ratio, 5 h;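 also: ME-180 reporter cells stimulated with EGF at its EC50 level; % is scaled to controls: 0 for no effect and ±100 for the full control effect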
How it was run: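 Beta-lactamase reporter under AP-1 response element, ME-180 background. Stimulus: EC50 EGF. Compound exposure 5 h, 37 °C. Detection: CCF4, 2.5 h RT, 460/530 nm. Values: AC50 from titration.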

[2] = molecular target: Cytochrome P450 1A2 (Homo sapiens) (UniProt P05177); test: p450-cyp1a2 (AID 410; calls by dose curve; also: potency is read from the fitted curve at half-maximal effect;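 as to activity change, negative = inhibition: -100% = full effect of reference inhibitor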); conditions: recombinant CYP1A2, luciferin-ME demethylation, luminescence; series mostly up to 57 µM
How it was run: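 Luminescent demethylation readout: Luciferin-ME (100uM, equal to Km) turned over by 20nM CYP1A2 for 60 min at room temperature after NADPH regeneration addition, following 10 min compound preincubation. Normalization used 57 uM furafylline as full inhibition.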

[3] = NFAT Signaling Pathway (AID 444); conditions: Jurkat NFAT-bla M1, carbachol, beta-lactamase ratio, 5 h;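 also: carbachol stimulus at about its EC50 of 1 µM final; % is scaled to controls: 0 for no effect and ±100 for the full control effect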
How it was run: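 Jurkat cells carrying an NFAT-driven β-lactamase reporter and co-transfected muscarinic M1 receptor were treated with compound plus carbachol (1 uM final, an EC50 level) for 5 h at 37 °C. CCF4 loading followed for 1 h at RT; 460/530 nm ratio gave %activity.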

[4] = molecular target: Glucocorticoid receptor (Homo sapiens) (UniProt P04150); test: GR-GFP Redistribution (AID 450;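 active = compounds whose dose series gives a full or clear partial fitted curve of increased nuclear translocation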; also: potency is read from the fitted curve at half-maximal effect); conditions: U2OS GR-GFP nuclear translocation, laser cytometry, 2 h
[5] = molecular target: Glucocorticoid receptor (Homo sapiens) (UniProt P04150); test: GR-EFC Redistribution (AID 451; calls by dose curve; also: potency is read from the fitted curve at half-maximal effect); conditions: CHO-K1 GR-EFC translocation, beta-gal luminescence, 2 h
How it was run: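 CHO-K1 cells stably expressing nuclear-localized β-gal enzyme acceptor and GR fused C-terminally to the enzyme donor fragment; ligand-driven nuclear translocation restores β-gal by complementation. Compounds titrated up to 46 uM final, 2 h at 37 °C; luminescence read.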

[6] = molecular target: Mitogen-activated protein kinase 10 (Mus musculus) (UniProt Q61831); test: JNK3 AlphaScreen Assay (AID 530); conditions: JNK3 lysate, c-Jun phosphorylation; series mostly up to 57.1 µM;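 also: kinase came from lysate of stimulated human HepG2 cells; signal reports phosphorylation of biotinylated GST-cJun 1-79 at Ser73 with 10 µM ATP; % is scaled to controls: 0 for no effect and ±100 for the full control effect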
How it was run: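 Phosphorylation of biotinylated GST-cJun(1-79) at Ser73 is measured by AlphaScreen proximity luminescence. Enzyme is JNK3 in HepG2 lysates activated with interleukin-1beta and tumor necrosis factor alpha; ATP is 10 uM final.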

[7] = molecular target: 3',5'-cyclic-AMP phosphodiesterase 4B (Homo sapiens) (UniProt Q07343); test: qHTS Assay for Inhibitors of PDE-IV (AID 607; active = well fitted activation curve with a large enough effect in the main read-out, with a control signal flat, not every such curve was filed as active; also: % of control where 0% means no effect); conditions: HEK293 ACTOne CNG channel cells, membrane potential fluorescence; series mostly up to 22.9 µM
How it was run: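 Cell-based read-out of cAMP via a modified cyclic nucleotide-gated channel and membrane potential dye (535/590 nm) in HEK293 cells expressing PDE4 endogenously. Compounds tested up to 22.9 uM final; 100 uM RO 20-1724 reference.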

[8] = qHTS Assay for Lipid Storage Modulators (AID 1519; calls by dose curve); conditions: Drosophila S3 cells, BODIPY lipid droplet/cell ratio, laser cytometry, cells loaded with oleic acid; for activity change, negative = inhibition: at 25.7 µM (top of the series)
How it was run: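 Cells seeded at 5,000 per well were treated with compounds over a concentration series and loaded with oleic acid (400 uM, as added). Lipid droplet fluorescence (488 nm excitation, 500-530 nm channel) was read by laser-scanning cytometry and normalized to 20 uM Triacsin C.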

[9] = molecular target: Ubiquitin carboxyl-terminal hydrolase 1 (Homo sapiens) (UniProt O94782); test: Inhibitors of USP1/UAF1: Pilot qHTS (AID 504865; active = well fitted curve in the direction sought with a large enough effect; an effect the other way counts as inactive or inconclusive;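 also: rhodamine fluorescence freed from ubiquitin-rhodamine substrate followed over time; top concentration of the series differs between compounds; % is scaled to controls: 0 for no effect and ±100 for the full control effect; nearly all actives have a fitted effect of over 35% in size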); conditions: purified USP1/UAF1, Ub-rhodamine cleavage fluorescence; series mostly up to 54.9 µM
How it was run: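 Enzyme-free wells gave the negative control, while test wells held 1nM USP1/UAF1 preincubated with compound for 15 min at room temperature. Ub-Rho at 150nM final started the reaction, and fluorescence at 480/540 nm was recorded kinetically.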

[10] = Stat Signaling Pathway (AID 446); conditions: ME-180 (cervical carcinoma) SIE beta-lactamase reporter, IL-6 stimulated, 5 h;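 also: ME-180 cervical cancer cells given 40 pM IL-6 alongside compound; SIE-controlled beta-lactamase reporter measured as 460/530 nm FRET emission ratio; % is scaled to controls: 0 for no effect and ±100 for the full control effect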
How it was run: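 FRET read-out (405 nm excitation, 460/530 nm emission) of a beta-lactamase reporter under a STAT-inducible element in ME-180 cervical carcinoma cells. Cells with compound receive 40 pM IL-6 for 5 h. Values are normalised to AC90 stimulation and AC90 JAK-inhibitor controls.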

[11] = molecular target: ATP-dependent 6-phosphofructokinase (Trypanosoma brucei brucei) (UniProt O15648); test: qHTS Assay to Find Inhibitors of T. brucei phosphofructokinase: hit validation (AID 492961; active = well fitted curve in the direction sought with a large enough effect; an effect the other way counts as inactive or inconclusive); conditions: T. brucei PFK, ADP-Glo luminescence; series mostly up to 24.3 µM
How it was run: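 PFK 1.25 nM, F6P 0.5 mM, ATP 0.1 mM, MgCl2 5 mM, 0.1 M TEA pH 8.0, Tween20 0.01%, BSA 0.1%; 45 min RT. ADP-Glo two-step detection, luminescence. qHTS titration; curve fitting with curve-class categorization.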

[12] = molecular target: Luciferin 4-monooxygenase (Photinus pyralis) (UniProt P08659); test: Biochemical firefly luciferase enzyme assay for NPC (AID 624030; active = well fitted curve in the direction sought with a large enough effect; an effect the other way counts as inactive or inconclusive;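 also: purified P. pyralis luciferase at 10 nM with luciferin and ATP substrate; 0% = DMSO and -100% = full luciferase inhibition by PTC124 control; nearly all actives have a fitted effect of over 70% in size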); conditions: purified P. pyralis luciferase, luminescence, 5 min; series mostly up to 58.6 µM
How it was run: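 Counter-screen for direct inhibition of the luciferase enzyme by approved-drug library compounds, run at 10 nM enzyme in 50 mM Tris acetate (final). Luminescence was read within 5 min of enzyme-buffer addition and normalized to PTC124 versus DMSO (0%).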

[13] = tested on: CP238; test: qHTS profiling for inhibitors of Plasmodium falciparum proliferation (AID 504749; active = well fitted curve in the direction sought with a large enough effect; an effect the other way counts as inactive or inconclusive; also: nearly all actives have a fitted effect of over 60% in size; also: potency is read from the fitted curve at half-maximal effect;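 as to activity, negative = inhibition: 0% = DMSO vehicle and full inhibition = artemisinin control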); conditions: P. falciparum in erythrocytes, SYBR Green DNA, 72 h; series mostly up to 12.8 µM
How it was run: (§1)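 Quantitative HTS: compounds pinned into medium, infected erythrocytes added (0.3% parasitemia, 2.5% hematocrit), 72 h culture at 37 C under 5% CO2. Saponin/Triton lysis with SYBR Green I, overnight RT, then fluorescence read.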

[14] = tested on: CP262; test: as above; conditions: P. falciparum in erythrocytes, SYBR Green DNA, 72 h; series mostly up to 12.8 µM
How it was run: as §1

[15] = tested on: CP325; test: as above; conditions: P. falciparum in erythrocytes, SYBR Green DNA, 72 h; series mostly up to 12.8 µM
How it was run: as §1

[16] = tested on: ECU; test: as above; conditions: P. falciparum in erythrocytes, SYBR Green DNA, 72 h; series mostly up to 12.8 µM
How it was run: as §1

[17] = tested on: FAB9; test: as above; conditions: P. falciparum in erythrocytes, SYBR Green DNA, 72 h; series mostly up to 12.8 µM
How it was run: as §1

[18] = tested on: HB3; test: as above; conditions: P. falciparum in erythrocytes, SYBR Green DNA, 72 h; series mostly up to 12.8 µM
How it was run: as §1

[19] = tested on: JCK; test: as above; conditions: P. falciparum in erythrocytes, SYBR Green DNA, 72 h; series mostly up to 12.8 µM
How it was run: as §1

[20] = as above; conditions: P. falciparum in erythrocytes, SYBR Green DNA, 72 h, at 12.8 µM (top of the series)
How it was run: as §1

[21] = measured here: cell count channel max response
[22] = measured here: lipid channel max response
[23] = at 7.69 µM (top of the series) unless noted

Sequence of Cytochrome P450 1A2 (Homo sapiens) (P05177 whole entry, looked up): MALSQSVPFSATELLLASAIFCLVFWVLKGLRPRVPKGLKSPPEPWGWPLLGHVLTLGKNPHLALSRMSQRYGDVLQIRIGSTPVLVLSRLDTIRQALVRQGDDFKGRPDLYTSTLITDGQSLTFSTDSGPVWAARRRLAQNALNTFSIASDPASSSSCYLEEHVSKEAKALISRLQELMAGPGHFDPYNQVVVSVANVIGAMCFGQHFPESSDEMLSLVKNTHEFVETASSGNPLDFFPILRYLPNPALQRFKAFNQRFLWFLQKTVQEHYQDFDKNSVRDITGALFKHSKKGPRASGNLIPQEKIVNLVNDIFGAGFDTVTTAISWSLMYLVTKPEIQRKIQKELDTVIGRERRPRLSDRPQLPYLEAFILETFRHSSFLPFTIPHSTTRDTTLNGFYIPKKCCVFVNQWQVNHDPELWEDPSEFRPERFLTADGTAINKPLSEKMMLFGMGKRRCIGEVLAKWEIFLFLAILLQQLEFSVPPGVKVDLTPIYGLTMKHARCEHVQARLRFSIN
Sequence of Glucocorticoid receptor (Homo sapiens) (P04150 whole entry, looked up, the tested form may be a part): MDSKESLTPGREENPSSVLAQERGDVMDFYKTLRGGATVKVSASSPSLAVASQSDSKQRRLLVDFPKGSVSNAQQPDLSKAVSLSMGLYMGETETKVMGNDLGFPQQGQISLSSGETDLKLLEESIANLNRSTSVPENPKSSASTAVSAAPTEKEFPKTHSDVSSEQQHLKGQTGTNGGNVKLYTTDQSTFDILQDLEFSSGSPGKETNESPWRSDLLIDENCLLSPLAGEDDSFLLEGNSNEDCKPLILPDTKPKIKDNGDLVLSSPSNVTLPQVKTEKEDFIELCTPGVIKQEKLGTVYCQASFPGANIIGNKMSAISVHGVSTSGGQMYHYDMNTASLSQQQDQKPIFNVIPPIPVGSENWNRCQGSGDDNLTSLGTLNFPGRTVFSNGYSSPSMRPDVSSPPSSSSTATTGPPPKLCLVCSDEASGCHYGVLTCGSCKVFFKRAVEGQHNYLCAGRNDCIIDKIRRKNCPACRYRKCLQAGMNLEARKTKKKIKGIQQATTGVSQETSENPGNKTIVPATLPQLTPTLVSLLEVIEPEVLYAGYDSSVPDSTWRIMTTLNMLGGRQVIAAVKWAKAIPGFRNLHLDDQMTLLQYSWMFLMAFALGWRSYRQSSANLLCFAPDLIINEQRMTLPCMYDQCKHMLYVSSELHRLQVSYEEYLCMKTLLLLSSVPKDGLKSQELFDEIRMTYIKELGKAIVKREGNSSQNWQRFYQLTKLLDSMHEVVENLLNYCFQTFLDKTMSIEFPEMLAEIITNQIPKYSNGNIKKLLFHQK
Sequence of 3',5'-cyclic-AMP phosphodiesterase 4B (Homo sapiens) (Q07343 whole entry, looked up): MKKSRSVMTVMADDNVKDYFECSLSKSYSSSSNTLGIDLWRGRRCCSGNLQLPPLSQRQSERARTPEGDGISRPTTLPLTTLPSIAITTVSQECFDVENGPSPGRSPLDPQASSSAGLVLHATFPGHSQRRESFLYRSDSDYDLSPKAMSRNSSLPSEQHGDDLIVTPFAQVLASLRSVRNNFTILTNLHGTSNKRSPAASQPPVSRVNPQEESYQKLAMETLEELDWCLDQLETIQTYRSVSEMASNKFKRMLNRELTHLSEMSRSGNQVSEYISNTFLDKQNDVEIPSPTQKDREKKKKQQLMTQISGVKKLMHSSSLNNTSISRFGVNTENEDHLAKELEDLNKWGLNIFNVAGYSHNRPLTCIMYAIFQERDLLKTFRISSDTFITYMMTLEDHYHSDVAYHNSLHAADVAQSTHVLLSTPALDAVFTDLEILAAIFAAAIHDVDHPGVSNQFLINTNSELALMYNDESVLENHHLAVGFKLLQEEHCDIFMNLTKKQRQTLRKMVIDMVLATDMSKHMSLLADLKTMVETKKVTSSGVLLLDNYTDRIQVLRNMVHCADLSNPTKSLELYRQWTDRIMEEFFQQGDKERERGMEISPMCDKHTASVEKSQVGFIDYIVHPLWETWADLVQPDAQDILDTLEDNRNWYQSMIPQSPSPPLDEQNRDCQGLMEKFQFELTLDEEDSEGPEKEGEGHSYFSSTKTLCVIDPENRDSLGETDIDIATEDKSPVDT
Sequence of ATP-dependent 6-phosphofructokinase (Trypanosoma brucei brucei) (O15648 whole entry, looked up): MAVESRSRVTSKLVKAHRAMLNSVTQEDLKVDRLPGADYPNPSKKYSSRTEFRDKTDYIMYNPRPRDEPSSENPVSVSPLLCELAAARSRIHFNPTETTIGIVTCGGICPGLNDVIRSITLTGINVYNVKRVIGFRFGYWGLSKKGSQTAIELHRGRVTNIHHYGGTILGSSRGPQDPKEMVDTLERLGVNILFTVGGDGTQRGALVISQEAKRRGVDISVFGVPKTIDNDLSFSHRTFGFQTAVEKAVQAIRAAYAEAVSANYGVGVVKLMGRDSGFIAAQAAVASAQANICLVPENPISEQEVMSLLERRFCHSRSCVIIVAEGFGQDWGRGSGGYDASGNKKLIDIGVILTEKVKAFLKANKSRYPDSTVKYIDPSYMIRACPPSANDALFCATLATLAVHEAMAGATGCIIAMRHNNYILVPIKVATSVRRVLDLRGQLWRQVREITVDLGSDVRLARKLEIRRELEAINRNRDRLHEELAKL
Sequence of Luciferin 4-monooxygenase (Photinus pyralis) (P08659 whole entry, looked up): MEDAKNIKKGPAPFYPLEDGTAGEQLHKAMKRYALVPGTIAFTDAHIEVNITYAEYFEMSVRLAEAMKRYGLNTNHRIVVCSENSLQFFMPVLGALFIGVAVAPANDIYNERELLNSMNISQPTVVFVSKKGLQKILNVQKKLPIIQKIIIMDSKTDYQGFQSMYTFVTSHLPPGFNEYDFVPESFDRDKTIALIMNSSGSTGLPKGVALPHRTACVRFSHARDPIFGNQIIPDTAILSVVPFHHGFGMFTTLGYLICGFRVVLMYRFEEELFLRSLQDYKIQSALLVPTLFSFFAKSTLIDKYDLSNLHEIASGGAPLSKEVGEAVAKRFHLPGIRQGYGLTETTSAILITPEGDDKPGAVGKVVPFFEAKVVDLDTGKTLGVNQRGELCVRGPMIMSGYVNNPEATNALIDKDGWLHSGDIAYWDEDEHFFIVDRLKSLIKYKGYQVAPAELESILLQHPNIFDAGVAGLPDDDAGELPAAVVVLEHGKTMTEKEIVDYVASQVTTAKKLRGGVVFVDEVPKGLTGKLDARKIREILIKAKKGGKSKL
Sequence of Ubiquitin carboxyl-terminal hydrolase 1 (Homo sapiens) (O94782 whole entry, looked up): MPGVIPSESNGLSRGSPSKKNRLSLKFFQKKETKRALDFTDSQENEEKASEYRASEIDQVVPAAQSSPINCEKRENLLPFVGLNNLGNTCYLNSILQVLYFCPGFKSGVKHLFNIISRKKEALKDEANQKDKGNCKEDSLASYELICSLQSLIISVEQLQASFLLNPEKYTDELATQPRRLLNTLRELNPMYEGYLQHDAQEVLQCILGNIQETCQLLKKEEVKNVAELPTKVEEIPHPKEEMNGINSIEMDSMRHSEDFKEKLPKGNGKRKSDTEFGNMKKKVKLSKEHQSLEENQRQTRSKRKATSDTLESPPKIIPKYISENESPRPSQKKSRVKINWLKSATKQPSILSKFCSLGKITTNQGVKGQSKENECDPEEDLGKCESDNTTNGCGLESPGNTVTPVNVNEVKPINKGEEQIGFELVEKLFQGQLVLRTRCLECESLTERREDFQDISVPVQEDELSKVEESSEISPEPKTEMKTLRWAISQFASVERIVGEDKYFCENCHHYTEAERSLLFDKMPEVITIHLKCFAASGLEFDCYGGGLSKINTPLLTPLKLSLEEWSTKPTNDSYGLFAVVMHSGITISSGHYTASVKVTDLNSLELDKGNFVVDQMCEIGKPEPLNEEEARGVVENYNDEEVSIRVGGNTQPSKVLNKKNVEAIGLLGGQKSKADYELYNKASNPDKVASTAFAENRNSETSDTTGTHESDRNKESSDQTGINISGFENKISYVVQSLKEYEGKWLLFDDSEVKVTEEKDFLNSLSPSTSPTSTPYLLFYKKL

CN1Cc2c(N)cccc2[C@H](c2ccccc2)C1
-0.662%: max response [8, 21]
0.613%: max response [8, 22]
inactive: activity change, negative = inhibition ([1]; at 17.2 µM (top of the series)) -6.53% | activity change, negative = inhibition ([1]; at 38 µM (top of the series)) -7.55% | activity change, negative = inhibition ([3]; at 17.2 µM (top of the series)) -6.69% | activity change, negative = inhibition ([3]; at 38 µM (top of the series)) -5.66% | Potency [4] > 46 µM and > 20.6 µM | Potency [5] > 46 µM and > 20.6 µM | Potency [6] | Potency [7] | activity change, negative = inhibition [8] 1.09% | Potency [9]
active: Potency [2] 31.6 µM and 6.31 µM

CC(=O)OCC1=C(C(=O)O)N2C(=O)[C@@H](NC(=O)Cc3cccs3)[C@@H]2SC1
inactive: activity change, negative = inhibition ([1]; at 17.2 µM (top of the series)) 7.41% | activity change, negative = inhibition ([1]; at 38 µM (top of the series)) -2.48% | Potency [2] | activity, negative = inhibition ([10]; at 17.2 µM (top of the series)) -1.09% | activity, negative = inhibition ([10]; at 38 µM (top of the series)) -3.08% | Potency [4] > 46 µM and > 20.6 µM | Potency [5] > 46 µM and > 20.6 µM | Potency [6] | Potency [7] | activity change, negative = inhibition [8] -1.63%
-18.6%: max response [8, 22]
-17.3%: max response [8, 21]

O[C@@](CCN1CCCCC1)(c1ccccc1)C1CCCCC1
-19.7%: max response [8, 22]
-17.3%: max response [8, 21]
inactive: activity change, negative = inhibition ([1]; at 17.2 µM (top of the series)) 7.19% | activity change, negative = inhibition ([1]; at 38 µM (top of the series)) 17.8% | Potency [2] | activity, negative = inhibition ([10]; at 17.2 µM (top of the series)) -9.32% | activity, negative = inhibition ([10]; at 38 µM (top of the series)) 15.1% | Potency [6] | Potency [7] | activity change, negative = inhibition [8] -1.35%

CCN(CC)CC#CCOC(=O)[C@@](O)(c1ccccc1)C1CCCCC1
-6.72%: max response [8, 21]
inactive: activity change, negative = inhibition ([1]; at 17.2 µM (top of the series)) 0.766% | activity change, negative = inhibition ([1]; at 38 µM (top of the series)) -1.31% | activity, negative = inhibition [10, 23] -21.9% [at 38 µM] | Potency [4] > 46 µM and > 20.6 µM | Potency [5] > 46 µM and > 20.6 µM | Potency [6] | Potency [7] | activity change, negative = inhibition [8] -3.63% | outcome [11] | Potency [9] | outcome [12] | Potency [13] | Potency [14] | Potency [15] | Potency [17] | Potency [18] | Potency [19]
active: Potency [2] 3.98 µM and 1.26 µM | Potency [16] 12.6 µM
-11.7%: max response [8, 22]

NC(=O)OC[C@H](O)COc1ccc(Cl)cc1
14%: max response [8, 21]
active: Potency [2] 10 µM
inactive: activity change, negative = inhibition [1, 23] -4.9% [at 17.2 µM] | activity change, negative = inhibition [3, 23] -9.21% [at 17.2 µM] | activity, negative = inhibition [10, 23] 14.1% [at 17.2 µM] | Potency [4] > 20.6 µM | Potency [5] > 20.6 µM | Potency [6] | Potency [7] | activity change, negative = inhibition [8] -1.93% | outcome [11] | outcome [12] | activity, negative = inhibition ([20]; parasite line A) -2.39% | activity, negative = inhibition ([20]; parasite line B) -7.73% | Potency [13] | Potency [14] | Potency [15] | Potency [16] | Potency [17] | Potency [18] | Potency [19]
12%: max response [8, 22]
